Here are results for eight compounds from PubChem BioAssay (NCATS).

Assay [1] has as its target Lysosomal acid glucosylceramidase (Homo sapiens) (UniProt P04062). In words: Glucocerebrosidase-p2 (AID 348; in the data active means potency below about 10 µM; further: potency means the concentration at half of the fitted maximal effect). Particulars: purified GBA, blue fluorogenic substrate, 40 min. An outline of the steps:
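Compounds titrated from 0.6 nM upwards against 0.2 nM enzyme in pH 5.9 citric acid/KH2PO4, taurocholate, tween-20; blue fluorogenic substrate 80 uM, 40 min room temperature, stopped and read Ex 365/Em 440 for AC50.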

Assay [2] can be described thus: AP1 Signaling Pathway (AID 357). Further: on the % scale 0 is the no-effect control and ±100 the full control effect. To be noted: ME-180 AP-1-bla reporter, EGF-induced, beta-lactamase ratio, 5 h; at 7.69 µM (top of the series) unless noted. An outline of the steps: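 Cells are seeded overnight, exposed to compound titrations and an EC50 level of EGF for 5 hours at 37 °C, then loaded with CCF4 dye for 2.5 hours. Beta-lactamase activity under the AP-1 element is read as a blue/green ratio.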

For assay [3], the target named is Cytochrome P450 1A2 (Homo sapiens) (UniProt P05177). In words: p450-cyp1a2 (AID 410; calls by dose curve; further: potency means the concentration at half of the fitted maximal effect). Particulars: recombinant CYP1A2, luciferin-ME demethylation, luminescence; series mostly up to 57 µM. An outline of the steps: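 Human CYP1A2 (20nM) demethylated Luciferin-ME at its Km (100uM) in 100mM KPO4. After 10 min compound preincubation, NADPH regeneration ran the reaction 60 min at room temperature. Luciferin was read by luminescence, normalized to 57 uM furafylline.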

Assay [4] can be described thus: NFAT Signaling Pathway (AID 444).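 Further: carbachol stimulus at about its EC50 of 1 µM final; on the % scale 0 is the no-effect control and ±100 the full control effect.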 Particulars: Jurkat NFAT-bla M1, carbachol, beta-lactamase ratio, 5 h; at 7.69 µM (top of the series) unless noted. A digest of the protocol:
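Jurkat cells with NFAT-driven β-lactamase reporter and co-expressed M1 receptor, stimulated with carbachol (final 1 uM, ~EC50), compound titration, 5 h at 37 °C. CCF4 loaded 1 h at RT; 460/530 nm ratio gave %activity and AC50.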

The nature of assay [5]: Stat Signaling Pathway (AID 446).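 Further: ME-180 cervical cancer cells given 40 pM IL-6 alongside compound; SIE-controlled beta-lactamase reporter measured as 460/530 nm FRET emission ratio; on the % scale 0 is the no-effect control and ±100 the full control effect.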 Particulars: ME-180 SIE beta-lactamase reporter, IL-6 stimulated, 5 h; at 7.69 µM (top of the series) unless noted. A digest of the protocol:
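Screening format detects activators and inhibitors alike: ME-180 SIE-bla cells stimulated at 40 pM IL-6 for 5 hrs with compound, then dual-emission beta-lactamase read at 405 nm excitation.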

The target of assay [6] is Glucocorticoid receptor (Homo sapiens) (UniProt P04150). Nature of the assay: GR-GFP Redistribution (AID 450;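 active means compounds whose dose series gives a full or clear partial fitted curve of increased nuclear translocation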; further: potency means the concentration at half of the fitted maximal effect). Particulars: U2OS GR-GFP nuclear translocation, laser cytometry, 2 h.
Assay [7] has the same target. Nature of the assay: GR-EFC Redistribution (AID 451; calls by dose curve; further: potency means the concentration at half of the fitted maximal effect). To be noted: CHO-K1 GR-EFC translocation, beta-gal luminescence, 2 h. A digest of the protocol:
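CHO-K1 cells expressing nuclear EA and GR-ED fragments of b-gal; compounds titrated up to 46 uM final, 2 h at 37 C. GR nuclear translocation read as complemented b-gal luminescence after 1 h RT detection.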

In assay [8] the target is Mitogen-activated protein kinase 10 (Mus musculus) (UniProt Q61831). In words: JNK3 AlphaScreen Assay (AID 530).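 Further: kinase came from lysate of stimulated human HepG2 cells; signal reports phosphorylation of biotinylated GST-cJun 1-79 at Ser73 with 10 µM ATP; on the % scale 0 is the no-effect control and ±100 the full control effect.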 To be noted: JNK3 lysate, c-Jun phosphorylation; series mostly up to 57.1 µM. An outline of the steps:
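qHTS format: compounds tested as titrations against IL-1beta/TNF-alpha-activated HepG2 lysate JNK3 with biotin-GST-cJun substrate and 10 uM ATP at room temperature. Loss of anti-phospho-cJun AlphaScreen signal indicates inhibition.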
In general terms: In Alpha technology, singlet oxygen from a donor bead excites a nearby acceptor bead.

For assay [9], the target named is 3',5'-cyclic-AMP phosphodiesterase 4B (Homo sapiens) (UniProt Q07343). In words: qHTS Assay for Inhibitors of PDE-IV (AID 607; active means well fitted activation curve with a large enough effect in the main read-out, with a control signal flat, not every such curve was filed as active; further: % of control where 0% means no effect). To be noted: HEK293 ACTOne CNG channel cells, membrane potential fluorescence; series mostly up to 22.9 µM. An outline of the steps: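 The readout is membrane depolarisation from a cAMP-sensing CNG channel, detected with a potential dye at ex 535/em 590. Cells were HEK293-derived (endogenous PDE-IV) at 1000 cells/well, titrated up to 22.9 uM final.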
On the technique in general: qHTS replaces the single test concentration by a dilution series.

Assay [10] addresses Cytochrome P450 3A4 (Homo sapiens) (UniProt P08684). In words: qHTS Assay for Inhibitors and Substrates of Cytochrome P450 3A4 (AID 884; active means well fitted curve in the direction sought with a large enough effect; an effect the other way counts as inactive or inconclusive; further: nearly all actives have a fitted effect of over 50% in size; further: potency means the concentration at half of the fitted maximal effect). Particulars: recombinant CYP3A4, Luciferin-PPXE luminescence; series mostly up to 57.1 µM. An outline of the steps: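 20 nM human CYP3A4 with 25 uM Luciferin-PPXE (at KM) in 200 mM KPO4, preincubated 10 min with compound; NADPH regeneration started a 60 min RT reaction. Luciferin detected by luminescence, normalized to 57 uM ketoconazole as full inhibition.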

The target is the same in assay [11]. Nature of the assay: qHTS Assay for Activators of Cytochrome P450 3A4 (AID 885; active means well fitted curve in the direction sought with a large enough effect; an effect the other way counts as inactive or inconclusive; further: nearly all actives have a fitted effect of over 65% in size). Particulars: recombinant CYP3A4, Luciferin-PPXE luminescence, 60 min; series mostly up to 57.1 µM. An outline of the steps:
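Steps: enzyme/substrate mix dispensed; compound added, 10 min RT; NADPH regeneration solution added, 60 min RT; luciferin detection buffer stops reaction; 20 min later luminescence measured.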

Assay [12] in a line: qHTS Assay for Lipid Storage Modulators (AID 1519; calls by dose curve). Particulars: Drosophila S3 cells, BODIPY lipid droplet/cell ratio, laser cytometry, cells loaded with oleic acid. An outline of the steps: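 Cells seeded at 5,000 per well were treated with compounds over a concentration series and loaded with oleic acid (400 uM, as added). Lipid droplet fluorescence (488 nm excitation, 500-530 nm channel) was read by laser-scanning cytometry and normalized to 20 uM Triacsin C.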

For assay [13], the target named is Ubiquitin carboxyl-terminal hydrolase 1 (Homo sapiens) (UniProt O94782). In words: Inhibitors of USP1/UAF1: Pilot qHTS (AID 504865; active means well fitted curve in the direction sought with a large enough effect; an effect the other way counts as inactive or inconclusive;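 further: rhodamine fluorescence freed from ubiquitin-rhodamine substrate followed over time; top concentration of the series differs between compounds; on the % scale 0 is the no-effect control and ±100 the full control effect; nearly all actives have a fitted effect of over 35% in size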). To be noted: purified USP1/UAF1, Ub-rhodamine cleavage fluorescence; series mostly up to 54.9 µM. A digest of the protocol: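 In 50mM HEPES pH 7.8 containing 0.5mM EDTA, 1mM TCEP, 0.1 mg/ml BSA and 0.01% Tween-20, 1nM USP1/UAF1 is exposed to compound for 15 min, then Ub-Rho (150nM final) is added and fluorescence is read over time.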

Assay [14] can be described thus: Confirmation and Secondary Assay for Modulators of Hemoglobin Beta Chain Splicing at IVS2 654 locus (AID 910; active means well fitted curve in the direction sought with a large enough effect; an effect the other way counts as inactive or inconclusive;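 further: HeLa cells stably carrying EGFP split by mutant beta-globin IVS2-654 intron; % of control where 0% means no effect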). To be noted: HeLa EGFP-654 splicing reporter, GFP fluorescence, 48 h; series mostly up to 38.3 µM. A digest of the protocol:
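HeLa cells stably expressing EGFP interrupted by β-globin IVS2-654 intron, seeded overnight in Opti-MEM/2% FCS, then treated 2 days at 37 °C. Restored splicing read as total peak GFP intensity per well by laser scanning cytometry (488 nm excitation, 500–520 nm emission); 500 nM antisense PNA as control.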

Assay [15] is described as follows: Confirmation and Secondary Assay for Modulators of Hemoglobin Beta Chain Splicing at IVS2 705 locus (AID 930; active means well fitted curve in the direction sought with a large enough effect; an effect the other way counts as inactive or inconclusive;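 further: HeLa cells stably expressing the EGFP-705 splicing reporter; GFP fluorescence per well restored by corrected splicing of the IVS2-705 intron in EGFP; % of control where 0% means no effect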). Particulars: HeLa EGFP-705 splicing reporter, GFP fluorescence, 48 h; series mostly up to 38.3 µM. A digest of the protocol:
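First, HeLa EGFP-705 cells are seeded at 500/well in Optimem with 2% FCS and left overnight. Next, compound or DMSO is added for 2 days. Finally wells are laser-scanned and total peak GFP intensity scored.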

In assay [16] the target is Glutathione peroxidase 1 (Homo sapiens) (UniProt P07203). In words: Primary qHTS Assay for Inhibitors of Recombinant Selenoprotein Glutathione Peroxidase 1 (GPX1) (AID 1845191; active means well fitted curve in the direction sought with a large enough effect; an effect the other way counts as inactive or inconclusive; further: nearly all actives have a fitted effect of over 65% in size). Particulars: recombinant GPX1, GR-coupled NADPH fluorescence, 15 min; series mostly up to 48.8 µM. An outline of the steps: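 GR-coupled assay: compounds preincubated 30 min at room temperature with GPX1, then reaction started with CHP; final 10 nM GPX1, 1 mM GSH, 0.5 mM CHP, 0.5 mM NADPH, 100 nM GR, 0.01% BSA, pH 7.5 Tris buffer. NADPH fluorescence (340/450 nm) read at 0 and 15 min.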

Assay [17] concerns the target Cytochrome P450 2C19 (Homo sapiens) (UniProt P33261). In words: qHTS Assay for Inhibitors and Substrates of Cytochrome P450 2C19 (AID 899; active means well fitted curve in the direction sought with a large enough effect; an effect the other way counts as inactive or inconclusive; further: potency means the concentration at half of the fitted maximal effect; nearly all actives have a fitted effect of over 60% in size). Particulars: recombinant CYP2C19, luciferin-H EGE luminescence; series mostly up to 57.1 µM. A digest of the protocol: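 Luminescent read-out of luciferin formed from Luciferin-H EGE (10uM, equal to KM). Enzyme 5nM in 50mM KPO4; compound added, 10 min at 37C, then NADPH regenerating system for 60 min at 37C. Full inhibition defined by 57uM ketoconazole.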

The mark [18] stands for this setting: measured here: cell count channel max response.
The mark [19] stands for this setting: measured here: lipid channel max response.

Records with an inconclusive call do not appear. Active and inactive are the calls of the source. Unless noted, the call rests on the fitted dose curve; in most records, active means well fitted curve in either direction with a large enough effect (not every such curve was filed as active); inconclusive means small, poorly fitted or top-dose-only effect, or another doubt; inactive means flat fitted curve, though single readings scatter.

Chain of Cytochrome P450 3A4 (Homo sapiens) (P08684 whole entry, looked up): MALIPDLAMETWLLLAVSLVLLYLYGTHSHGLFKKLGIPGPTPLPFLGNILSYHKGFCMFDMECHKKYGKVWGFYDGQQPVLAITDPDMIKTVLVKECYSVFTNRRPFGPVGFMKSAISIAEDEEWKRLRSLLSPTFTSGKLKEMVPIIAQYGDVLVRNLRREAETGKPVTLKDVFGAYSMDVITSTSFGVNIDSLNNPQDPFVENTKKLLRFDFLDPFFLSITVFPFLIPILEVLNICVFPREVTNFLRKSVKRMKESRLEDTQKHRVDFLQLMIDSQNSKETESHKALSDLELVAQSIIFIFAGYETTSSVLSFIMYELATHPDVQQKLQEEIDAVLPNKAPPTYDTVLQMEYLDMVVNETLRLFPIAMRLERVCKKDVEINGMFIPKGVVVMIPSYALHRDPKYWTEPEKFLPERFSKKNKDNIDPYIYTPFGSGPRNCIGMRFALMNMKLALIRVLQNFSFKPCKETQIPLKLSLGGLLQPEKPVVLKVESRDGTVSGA
Chain of Glucocorticoid receptor (Homo sapiens) (P04150 whole entry, looked up): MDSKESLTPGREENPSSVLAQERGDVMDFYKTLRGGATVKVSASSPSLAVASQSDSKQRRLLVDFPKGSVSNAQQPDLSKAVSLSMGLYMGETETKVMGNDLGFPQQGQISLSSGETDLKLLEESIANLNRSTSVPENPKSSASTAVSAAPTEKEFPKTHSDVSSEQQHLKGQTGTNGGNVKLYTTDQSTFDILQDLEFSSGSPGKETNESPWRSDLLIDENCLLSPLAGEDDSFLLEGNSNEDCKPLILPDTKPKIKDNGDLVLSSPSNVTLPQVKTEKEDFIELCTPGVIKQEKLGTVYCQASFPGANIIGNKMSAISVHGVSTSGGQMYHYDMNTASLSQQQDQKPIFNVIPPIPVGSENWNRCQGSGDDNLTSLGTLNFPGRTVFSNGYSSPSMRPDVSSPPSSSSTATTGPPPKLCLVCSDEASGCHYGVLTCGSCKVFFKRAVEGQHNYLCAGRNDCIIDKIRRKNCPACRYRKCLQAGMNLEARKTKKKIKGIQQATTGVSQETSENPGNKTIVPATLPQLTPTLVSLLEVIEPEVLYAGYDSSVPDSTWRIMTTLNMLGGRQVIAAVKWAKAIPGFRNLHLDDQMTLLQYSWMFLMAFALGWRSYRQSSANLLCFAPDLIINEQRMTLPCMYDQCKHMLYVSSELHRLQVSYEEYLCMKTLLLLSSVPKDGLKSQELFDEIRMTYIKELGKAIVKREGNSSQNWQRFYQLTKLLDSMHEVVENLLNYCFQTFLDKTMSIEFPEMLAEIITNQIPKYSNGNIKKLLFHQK
Chain of 3',5'-cyclic-AMP phosphodiesterase 4B (Homo sapiens) (Q07343 whole entry, looked up): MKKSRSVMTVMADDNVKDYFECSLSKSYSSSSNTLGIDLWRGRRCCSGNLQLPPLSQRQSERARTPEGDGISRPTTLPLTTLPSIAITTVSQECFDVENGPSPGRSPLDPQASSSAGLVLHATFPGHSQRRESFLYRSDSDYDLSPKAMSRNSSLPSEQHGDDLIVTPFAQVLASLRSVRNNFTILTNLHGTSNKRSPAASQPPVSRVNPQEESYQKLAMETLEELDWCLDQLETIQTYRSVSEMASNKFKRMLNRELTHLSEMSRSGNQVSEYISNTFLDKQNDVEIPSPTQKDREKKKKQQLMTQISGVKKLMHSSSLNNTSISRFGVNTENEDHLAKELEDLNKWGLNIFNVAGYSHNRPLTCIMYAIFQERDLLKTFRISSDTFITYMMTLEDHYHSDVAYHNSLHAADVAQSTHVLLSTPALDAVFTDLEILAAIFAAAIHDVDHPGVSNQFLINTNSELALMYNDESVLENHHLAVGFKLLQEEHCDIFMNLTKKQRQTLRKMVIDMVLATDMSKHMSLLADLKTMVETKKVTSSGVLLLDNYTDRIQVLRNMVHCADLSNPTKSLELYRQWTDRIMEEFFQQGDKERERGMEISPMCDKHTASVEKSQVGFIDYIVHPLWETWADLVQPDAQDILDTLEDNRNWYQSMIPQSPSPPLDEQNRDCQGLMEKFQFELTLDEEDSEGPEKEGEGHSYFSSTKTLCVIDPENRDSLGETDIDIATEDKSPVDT
Chain of Lysosomal acid glucosylceramidase (Homo sapiens) (P04062 whole entry, looked up): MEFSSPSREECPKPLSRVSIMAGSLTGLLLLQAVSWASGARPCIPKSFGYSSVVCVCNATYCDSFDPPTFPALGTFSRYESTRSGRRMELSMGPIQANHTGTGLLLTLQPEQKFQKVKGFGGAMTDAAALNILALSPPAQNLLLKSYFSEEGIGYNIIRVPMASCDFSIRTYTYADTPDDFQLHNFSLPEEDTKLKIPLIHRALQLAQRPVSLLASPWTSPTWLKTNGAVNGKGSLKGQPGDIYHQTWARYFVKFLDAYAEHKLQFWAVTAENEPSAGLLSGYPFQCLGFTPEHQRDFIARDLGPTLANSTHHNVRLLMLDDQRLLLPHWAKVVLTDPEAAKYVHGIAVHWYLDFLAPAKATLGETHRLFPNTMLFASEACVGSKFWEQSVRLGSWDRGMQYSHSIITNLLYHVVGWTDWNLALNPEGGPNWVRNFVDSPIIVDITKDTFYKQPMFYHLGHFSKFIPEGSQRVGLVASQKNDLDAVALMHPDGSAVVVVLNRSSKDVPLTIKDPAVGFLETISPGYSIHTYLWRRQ
Chain of Ubiquitin carboxyl-terminal hydrolase 1 (Homo sapiens) (O94782 whole entry, looked up): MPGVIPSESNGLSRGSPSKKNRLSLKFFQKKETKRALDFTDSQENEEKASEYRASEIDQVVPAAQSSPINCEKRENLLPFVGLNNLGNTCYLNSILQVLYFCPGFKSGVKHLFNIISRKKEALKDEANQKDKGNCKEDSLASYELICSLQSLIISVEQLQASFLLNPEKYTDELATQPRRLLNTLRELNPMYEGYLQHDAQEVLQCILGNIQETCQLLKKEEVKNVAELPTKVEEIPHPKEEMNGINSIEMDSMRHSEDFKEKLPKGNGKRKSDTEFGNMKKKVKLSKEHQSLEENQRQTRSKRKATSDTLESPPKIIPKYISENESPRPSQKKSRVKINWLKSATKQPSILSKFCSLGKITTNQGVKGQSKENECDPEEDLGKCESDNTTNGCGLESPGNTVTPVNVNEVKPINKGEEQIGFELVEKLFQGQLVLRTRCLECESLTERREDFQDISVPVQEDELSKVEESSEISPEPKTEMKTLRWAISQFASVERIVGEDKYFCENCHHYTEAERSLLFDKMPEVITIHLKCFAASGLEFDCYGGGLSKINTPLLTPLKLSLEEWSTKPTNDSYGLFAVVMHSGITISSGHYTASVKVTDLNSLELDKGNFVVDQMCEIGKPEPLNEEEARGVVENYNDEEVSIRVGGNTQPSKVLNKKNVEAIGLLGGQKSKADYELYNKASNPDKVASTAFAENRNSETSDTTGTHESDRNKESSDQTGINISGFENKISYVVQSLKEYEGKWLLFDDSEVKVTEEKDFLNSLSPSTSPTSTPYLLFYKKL
Chain of Cytochrome P450 1A2 (Homo sapiens) (P05177 whole entry, looked up): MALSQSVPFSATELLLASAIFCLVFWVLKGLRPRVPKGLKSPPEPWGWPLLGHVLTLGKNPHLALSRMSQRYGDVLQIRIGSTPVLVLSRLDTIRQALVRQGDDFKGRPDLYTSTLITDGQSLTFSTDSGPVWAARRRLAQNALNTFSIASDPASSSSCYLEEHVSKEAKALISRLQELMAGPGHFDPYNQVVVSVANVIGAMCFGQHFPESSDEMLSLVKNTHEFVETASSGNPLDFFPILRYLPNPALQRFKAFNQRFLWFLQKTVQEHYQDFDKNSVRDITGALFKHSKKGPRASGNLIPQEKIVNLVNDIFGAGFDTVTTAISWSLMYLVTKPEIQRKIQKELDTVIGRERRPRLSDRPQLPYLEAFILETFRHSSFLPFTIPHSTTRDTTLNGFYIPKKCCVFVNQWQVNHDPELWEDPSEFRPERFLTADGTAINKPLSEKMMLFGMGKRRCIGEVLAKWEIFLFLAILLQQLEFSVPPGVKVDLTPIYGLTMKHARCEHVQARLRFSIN
Chain of Glutathione peroxidase 1 (Homo sapiens) (P07203 whole entry, looked up): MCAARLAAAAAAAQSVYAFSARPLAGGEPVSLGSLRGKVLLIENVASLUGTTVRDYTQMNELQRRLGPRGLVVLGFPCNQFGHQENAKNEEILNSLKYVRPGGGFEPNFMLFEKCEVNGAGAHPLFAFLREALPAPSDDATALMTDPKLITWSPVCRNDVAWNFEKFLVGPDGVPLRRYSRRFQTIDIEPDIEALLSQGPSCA
Chain of Cytochrome P450 2C19 (Homo sapiens) (P33261 whole entry, looked up): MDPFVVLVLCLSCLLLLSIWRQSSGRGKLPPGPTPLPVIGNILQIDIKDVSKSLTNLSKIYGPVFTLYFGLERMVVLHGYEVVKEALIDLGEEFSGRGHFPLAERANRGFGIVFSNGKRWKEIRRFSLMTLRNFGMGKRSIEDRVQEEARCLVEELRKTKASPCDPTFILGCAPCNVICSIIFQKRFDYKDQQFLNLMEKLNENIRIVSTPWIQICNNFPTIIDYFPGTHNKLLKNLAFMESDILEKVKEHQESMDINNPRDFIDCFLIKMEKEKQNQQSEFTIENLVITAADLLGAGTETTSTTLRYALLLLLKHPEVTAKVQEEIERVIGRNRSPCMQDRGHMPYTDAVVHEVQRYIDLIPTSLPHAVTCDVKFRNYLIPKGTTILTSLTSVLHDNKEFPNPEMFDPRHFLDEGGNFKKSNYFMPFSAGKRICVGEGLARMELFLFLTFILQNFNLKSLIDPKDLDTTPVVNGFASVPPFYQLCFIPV

Consider `Cc1cnc(CNc2ncnc3ccc(-c4ccccc4C(F)(F)F)cc23)cn1`, for which the Potency was > 11.4 µM (inactive) in [1]; 12.6 µM (active) in assay [3]; > 46 µM (inactive) in assay [6]; > 46 µM (inactive) in assay [7]; 2 µM (active) in [10]. Also, the results for the activity change, negative = inhibition in assay [2], in [4] and in assay [12] (at 57.5 µM (top of the series)) were 15.7% (inactive), -22.4% (inactive) and 0.934% (inactive), respectively. The activity, negative = inhibition in [5] is -29.2% (inactive). Besides, the Potency entry in assay [8], in [9], in assay [11] and in [13] was “inactive” each time. Moreover, the figures for the max response in assay [12] (setting [18]) and in assay [12] (setting [19]) were 8.56% and 7.96%, respectively.

`COc1ccccc1CNc1cc(-c2cccc(C#N)c2)ncn1`: the Potency is > 11.4 µM (inactive) in assay [1], 3.98 µM (active) in assay [3], > 46 µM (inactive) in assay [6] and > 46 µM (inactive) in [7]. Further, the activity change, negative = inhibition in [2] was -5.31% (inactive); in assay [4] it was 17.8% (inactive); in [12] (at 57.5 µM (top of the series)) it was 3.16% (inactive). Besides, the activity, negative = inhibition in [5] was -0.867% (inactive). Further, the Potency entry in [8], in [9], in assay [11] and in [13] was “inactive” each time. Moreover, the values for the max response in assay [12] (setting [18]) and in assay [12] (setting [19]) were 4.01% and 4.55%, respectively.

On to `N#Cc1ccccc1-c1ccc2ncnc(NCc3cccs3)c2c1`, for which the Potency in [1] was > 11.4 µM (inactive); in [6], > 46 µM (inactive); in assay [7] it was > 46 µM (inactive). The activity change, negative = inhibition in assay [2] is -0.438% (inactive); in [4], 20.9% (inactive); in [12] (at 57.5 µM (top of the series)), 2.64% (inactive). For the same compound, in [5], the activity, negative = inhibition is -2.46% (inactive). Moreover, the Potency result in [8], in assay [9] and in assay [13] was “inactive” in each case. Besides, the max response in assay [12] (setting [18]) was 0.851%; in assay [12] (setting [19]) it was -0.129%.

For `C=C(C)[C@H]1CC=C(C)C(=O)C1`, the Potency entry in [8], in assay [10] and in [13] was “inactive” in each case. Besides, in assay [12] (at 57.5 µM (top of the series)), the activity change, negative = inhibition was -4.73% (inactive). The max response in assay [12] (setting [18]) is -28%; in [12] (setting [19]) it was -15.9%.

Take `C=CC(C)(O)CCC=C(C)C` (configuration not stated): the Potency entry in [8], in [10] and in [13] was “inactive” in each case. Further, the activity change, negative = inhibition in assay [12] (at 57.5 µM (top of the series)) was -9.56% (inactive). The figures for the max response in assay [12] (setting [18]) and in assay [12] (setting [19]) were -17.5% and -25.1%, respectively.

Turning to `COS(C)(=O)=O`, the Potency entry in assay [8], in [10], in [14] and in assay [13] was “inactive” each time. Further, the outcome in [15] was inactive. Further, the activity change, negative = inhibition in assay [12] (at 57.5 µM (top of the series)) was 5.21% (inactive). The max response in [12] (setting [18]) is -1.86%; in [12] (setting [19]), 4.2%.

Regarding `CC12CC[C@@H]3c4ccc(OS(=O)(=O)O)cc4CC[C@H]3C1CCC2=O` (some centres not stated), the results for the activity change, negative = inhibition in assay [2], in [4] and in [12] (at 25.7 µM (top of the series)) were 19.9% [at 17.2 µM] (inactive), -17.6% [at 17.2 µM] (inactive) and -2.17% (inactive), respectively. The activity, negative = inhibition in assay [5] is -9.95% [at 17.2 µM] (inactive). Besides, the Potency in [6] and in assay [7] was > 20.6 µM (inactive) each time. The Potency result in assay [8], in [9] and in [13] was “inactive” in each case. Further, the max response in assay [12] (setting [18]) is -14.5%; in assay [12] (setting [19]), -17.7%. The outcome in assay [16] was inactive.

For the compound `COc1ccccc1CNc1ncnc2ccc(-c3cccc(C#N)c3)cc12`, the Potency is > 11.4 µM (inactive) in [1]; 0.251 µM (active) in [3]; > 46 µM (inactive) in assay [6]; > 46 µM (inactive) in assay [7]; 7.94 µM (active) in assay [10]; 5.01 µM (active) in assay [17]. Further, the activity change, negative = inhibition in assay [4] is -8.04% (inactive); in assay [12] (at 57.5 µM (top of the series)) it was -12.8% (inactive). The activity, negative = inhibition in assay [5] is -17.5% (inactive). Also, the Potency result in [8], in assay [11] and in [13] was “inactive” each time. Also, the results for the max response in assay [12] (setting [18]) and in assay [12] (setting [19]) were -3.32% and -14.8%, respectively.
